Test results reported in PubChem BioAssay AID1345085 (National Center for Advancing Translational Sciences (NCATS), 2018).
Results filed as inconclusive are left out. A number with no mark means an inactive call. Calls of active or inactive are those of the source. Calls come from the whole dose curve; as a rule, active = well fitted cell-killing curve with a large enough effect; inconclusive = small, poorly fitted or top-dose-only effect, or effect the other way; inactive = no such curve, though single readings can be large or run the other way.

These compounds were tested on Es-2 (assay: Confirmatory qHTS for gynecologic anti-cancer compounds from libraries of approved drugs and bioactive compounds). Conditions: gynecologic cancer cell panel viability, ATPlite luminescence, 48 h; series mostly up to 57.6 µM; activity change, negative = viability loss: at the top concentration.
Method in brief: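 Cells (1,000/well) plated 16 h, then exposed 48 h at 37 °C to 11 concentrations (1:3) from 57.5 uM to 0.977 nM. Viability by ATPlite luminescence after 15 min; IC50 derived, with HEK 293T used for selectivity index.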
% is set by controls: 0 for no effect and ±100 for the full control effect; potency is the fitted concentration of half-maximal effect.
Note: nearly all actives have a fitted effect of over 55% in size.

| SMILES | activity change, negative = viability loss | Potency |
| --- | --- | --- |
| COc1ccc2cc3[n+](cc2c1OC)CCc1cc2c(cc1-3)OCO2 | -17.3% | – |
| CC(=O)O[C@H]1C(=O)[C@@]2(C)[C@H]([C@H](OC(=O)c3ccccc3)[C@]3(O)C[C@H](OC(=O)[C@H](O)[C@@H](NC(=O)c4ccccc4)c4ccccc4)C(C)=C1C3(C)C)[C@]1(OC(C)=O)CO[C@@H]1C[C@@H]2O | – | 0.0819 µM (active) |
| CNCc1ccc(-c2[nH]c3cc(F)cc4c3c2CCNC4=O)cc1 | -16.9% | – |
| O=C(/C=C/c1cccc(S(=O)(=O)Nc2ccccc2)c1)NO | – | 2.98 µM (active) |
| CCC1=CC2CN(C1)Cc1c([nH]c3ccccc13)[C@@](C(=O)OC)(c1cc3c(cc1OC)N(C)[C@H]1[C@@](O)(C(=O)OC)[C@H](OC(C)=O)[C@]4(CC)C=CCN5CC[C@]31[C@@H]54)C2 (some centres not stated) | – | 0.376 µM (active) |
| COC(C)(C)CCn1nc(Nc2c(C)cccc2C)c2cnc(Nc3ccc(OCCN4CCCC4)c(F)c3)nc21 | -21% | – |
| Cc1cc(C(=O)N2CCN(c3cccc(Cl)c3)CC2)n(-c2ccccc2)n1 | – | 2.43 µM (active) |
| Cc1ccc(C(=O)N(CCCN)C(c2nc3cc(Cl)ccc3c(=O)n2Cc2ccccc2)C(C)C)cc1 (configuration not stated) | – | 3.85 µM (active) |
| C[C@@H](Oc1cc(-c2cnn(C3CCNCC3)c2)cnc1N)c1c(Cl)ccc(F)c1Cl | – | 15.3 µM (active) |
| CC(C)n1nc(-c2cc3cc(O)ccc3[nH]2)c2c(N)ncnc21 | – | 4.85 µM (active) |
| Cc1[nH]c2ccccc2c1CCNCc1ccc(/C=C/C(=O)NO)cc1 | – | 0.172 µM (active) |
| Cc1cnc(Nc2ccc(OCCN3CCCC3)cc2)nc1Nc1cccc(S(=O)(=O)NC(C)(C)C)c1 | – | 8.63 µM (active) |
| O=C1c2c(O)ccc(O)c2C(=O)c2c(NCCNCCO)ccc(NCCNCCO)c21 | – | 0.968 µM (active) |
| FC(F)(F)c1ccc(/C=C/c2nc(COc3ccc(CCCCn4ccnn4)cc3)co2)cc1 | – | 24.3 µM (active) |
| CN(C)C/C=C/C(=O)Nc1cc2c(Nc3ccc(F)c(Cl)c3)ncnc2cc1OC1CCOC1 (configuration not stated) | – | 15.3 µM (active) |
| CCCc1nn(C)c2c(=O)[nH]c(-c3cc(S(=O)(=O)N4CCN(C)CC4)ccc3OCC)nc12 | 8% | – |
| O=C(NOC[C@H](O)CO)c1ccc(F)c(F)c1Nc1ccc(I)cc1F | – | 0.344 µM (active) |
| O=c1cc(CN2CCOCC2)occ1OCCCCCSc1ccnc2cc(C(F)(F)F)ccc12 | -3.9% | – |
| COCCOc1nc(-c2ccc(Cl)c(Cl)c2)n(-c2ccc(NC(=O)CCl)cc2)n1 | – | 5.44 µM (active) |

| SMILES | activity change, negative = viability loss | Potency |
| --- | --- | --- |
| CCCCc1nc2cc(/C=C/C(=O)NO)ccc2n1CCN(CC)CC | – | 1.09 µM (active) |
| NC(=O)Nc1cc(-c2cccc(F)c2)sc1C(=O)NC1CCCNC1 (configuration not stated) | – | 0.344 µM (active) |
| CC[C@@]1(O)C(=O)OCc2c1cc1n(c2=O)Cc2c-1nc1ccccc1c2/C=N/OC(C)(C)C | – | 0.0153 µM (active) |
| Nc1ccn([C@@H]2O[C@H](CO)[C@@H](O)C2(F)F)c(=O)n1 | – | 0.0306 µM (active) |
| CC(Oc1cc(-n2cnc3ccc(CN4CCN(C)CC4)cc32)sc1C(N)=O)c1ccccc1C(F)(F)F (configuration not stated) | – | 3.43 µM (active) |
| O=C(O)c1ccc(Nc2ncc3c(n2)-c2ccc(Cl)cc2C(c2c(F)cccc2F)=NC3)cc1 | 5.57% | – |
| C1CCC(C(CC2CCCCN2)C2CCCCC2)CC1 (configuration not stated) | – | 24.3 µM (active) |
| COc1cc2c(NC3CCN(C(C)C)CC3)nc(C3CCCCC3)nc2cc1OCCCN1CCCC1 | – | 12.2 µM (active) |
| Oc1cn2c(n1)Nc1ccc(Cl)c(Cl)c1C2 | -1.22% [at 19.5 µM] | – |
| CN(C)C(CCOc1cccc2ccccc12)c1ccccc1 (configuration not stated) | -16.9% | – |
| CNC1CCC(N(Cc2cccc(-c3ccncc3)c2)C(=O)c2sc3ccccc3c2Cl)CC1 (configuration not stated) | – | 24.3 µM (active) |
| Nc1nccc(Oc2ccc(NC(=O)c3c[nH]cc(-c4ccc(F)cc4)c3=O)cc2F)c1Cl | – | 34.3 µM (active) |
| COc1cccc2c1C(=O)c1c(O)c3c(c(O)c1C2=O)C[C@@](O)(C(=O)CO)C[C@@H]3O[C@H]1C[C@H](N)[C@H](O[C@@H]2CCCCO2)[C@H](C)O1 | – | 7.69 µM (active) |
| O=C1Cc2cc(CCN3CCN(c4nsc5ccccc45)CC3)c(Cl)cc2N1 | 12.2% | – |
| Cc1ccccc1C(OCCN(C)C)c1ccccc1 (configuration not stated) | 6.47% | – |
| CO[C@@]12[C@H](COC(N)=O)C3=C(C(=O)C(C)=C(N)C3=O)N1C[C@@H]1N[C@@H]12 | 12.2% | – |
| O=C(c1ccc(/C=C/c2n[nH]c3ccccc23)cc1)N1CCNCC1 | – | 27.3 µM (active) |
| Cn1cc(-c2[nH]c3cc(NC(=O)[C@H](N)C4CCCCC4)cc4c3c2C=NNC4=O)cn1 | – | 6.85 µM (active) |
